Consider 24 compounds from PubChem BioAssay (EPA / NIEHS).

Inconclusive results are not listed. The source made the active and inactive calls. The calls were made as follows: active = hit-call score of the fitted dose curve at least 0.9, where 1 is the maximum; inconclusive = response in the unintended direction; inactive = score below 0.9.

The target in the first assay is Androgen receptor (Homo sapiens) (UniProt P10275). The assay can be described thus: ATG_AR_TRANS: Attagene TRANS-FACTORIAL HepG2 Assay for human Androgen Receptor (AR) (AID 2282973). Particulars: HepG2 Attagene TRANS-FACTORIAL AR reporter transcription. The method in brief: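 HepG2 cells transiently transfected with AR-Gal4 chimera and GAL4-UAS reporter units; chemical exposure 24 h. Reporter mRNA quantified by RT-PCR with fluorescent labelling and capillary electrophoresis; gain-of-signal fitted against DMSO.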
Sequence of Androgen receptor (Homo sapiens) (P10275 whole entry, looked up, the tested form may be a part): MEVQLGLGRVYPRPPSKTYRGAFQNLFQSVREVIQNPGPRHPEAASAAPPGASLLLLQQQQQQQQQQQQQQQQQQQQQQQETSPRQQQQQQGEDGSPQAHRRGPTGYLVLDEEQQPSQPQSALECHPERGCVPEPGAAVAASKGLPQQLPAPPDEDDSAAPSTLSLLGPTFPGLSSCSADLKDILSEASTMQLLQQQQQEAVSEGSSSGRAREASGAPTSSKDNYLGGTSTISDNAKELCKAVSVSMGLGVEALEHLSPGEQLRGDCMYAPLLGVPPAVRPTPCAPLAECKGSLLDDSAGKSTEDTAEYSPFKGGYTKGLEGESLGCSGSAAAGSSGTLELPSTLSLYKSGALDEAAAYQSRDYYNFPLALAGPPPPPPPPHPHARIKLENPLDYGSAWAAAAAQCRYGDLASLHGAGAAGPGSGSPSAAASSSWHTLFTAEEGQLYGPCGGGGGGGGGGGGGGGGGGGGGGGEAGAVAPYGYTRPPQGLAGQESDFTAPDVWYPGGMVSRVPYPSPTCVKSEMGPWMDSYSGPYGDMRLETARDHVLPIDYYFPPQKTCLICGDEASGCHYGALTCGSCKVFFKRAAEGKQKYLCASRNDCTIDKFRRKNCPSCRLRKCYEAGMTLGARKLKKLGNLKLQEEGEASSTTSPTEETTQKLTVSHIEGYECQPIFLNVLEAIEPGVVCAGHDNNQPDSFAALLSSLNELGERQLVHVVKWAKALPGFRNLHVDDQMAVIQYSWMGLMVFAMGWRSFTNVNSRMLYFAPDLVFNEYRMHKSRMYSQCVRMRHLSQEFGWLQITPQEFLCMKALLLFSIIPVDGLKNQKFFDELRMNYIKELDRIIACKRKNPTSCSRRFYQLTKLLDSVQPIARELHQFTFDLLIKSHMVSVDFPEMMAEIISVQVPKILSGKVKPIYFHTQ
On to `CCOP(=O)(NC(C)C)Oc1ccc(SC)c(C)c1` (stereo not drawn), for which the result was inactive. Take `Cc1nn(-c2cc(NS(C)(=O)=O)c(Cl)cc2Cl)c(=O)n1C(F)F`: the result was inactive. On to `CCc1cccc(CC)c1N(COC)C(=O)CCl`, for which the call was inactive. `CCCCOC(=O)c1ccccc1C(=O)O`: the compound was classed as inactive.

System in another assay: not listed separately
The assay can be described thus: ATG_M_19_TRANS: Attagene TRANS-FACTORIAL HepG2 Assay for M19 Transcription Factor (Internal Marker) (AID 2282974). The note with it: HepG2 Attagene TRANS-FACTORIAL M19 internal marker reporter. In a few lines: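 Multiplexed TRANS format: HepG2 liver cells bearing transient GAL4-UAS reporter units, chemical treatment 24 h, reporter transcripts quantified by RT-PCR plus capillary electrophoresis. DMSO defines baseline.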
`COP(=O)(OC)OC(Br)C(Cl)(Cl)Br` (stereo not drawn): the compound was called inactive. Turning to `O=C(O)c1cc(Oc2ccc(C(F)(F)F)cc2Cl)ccc1[N+](=O)[O-]`, the outcome was inactive.

In the case of `CC(C1CC1)C(O)(Cn1cncn1)c1ccc(Cl)cc1` (stereo not drawn), the outcome was inactive. The same measure, in the same setting: under `CCOP(=O)(NC(C)C)Oc1ccc(SC)c(C)c1` (stereo not drawn) stands “inactive”.

For `CN(C)[C@@H]1C(=O)C(C(N)=O)=C(O)[C@@]2(O)C(=O)C3=C(O)c4c(O)cccc4[C@@](C)(O)[C@H]3[C@H](O)[C@@H]12`, the call was inactive. In the case of `CCC(=NOC/C=C/Cl)C1=C(O)CC(C2CCOCC2)CC1=O` (stereo not drawn), the call was inactive. On the same count and under the same terms, for `CCCOc1nn(C(=O)NS(=O)(=O)c2ccccc2C(=O)OC)c(=O)n1C` the value was “inactive”. The same measure, in the same setting: for `Cc1nn(-c2cc(NS(C)(=O)=O)c(Cl)cc2Cl)c(=O)n1C(F)F` the value was “inactive”; for `CCOP(=O)(SC(C)CC)N1CCSC1=O` (stereo not drawn), “inactive”; for `CCCCSP(=O)(SCCCC)SCCCC`, “inactive”. Consider `C[N+]1(C)CCCCC1`, for which the compound was classed as inactive. For the compound `Nc1nc(N)nc(NC2CC2)n1`, the compound was classed as inactive. On to `CCc1cccc(CC)c1N(COC)C(=O)CCl`, for which the compound was classed as inactive. In the case of `CCCOCC(=Nc1ccc(Cl)cc1C(F)(F)F)n1ccnc1`, the call was inactive. On to `CON=C(C(=O)OC)c1ccccc1CON=C(C)c1cccc(C(F)(F)F)c1`, for which the outcome was inactive. With `C#CC(C)(C)NC(=O)c1cc(Cl)cc(Cl)c1`, the call was inactive. On the same count and under the same terms, under `CNC(=O)ON=C(C)SC` stands “inactive”; under `CCNc1nc(Cl)nc(NC(C)(C)C#N)n1`, “inactive”; under `CCCCOC(=O)c1ccccc1C(=O)O`, “inactive”.

On to `CCOC(=O)CC(SP(=O)(OC)OC)C(=O)OCC` (stereo not drawn), for which the outcome was inactive. `CCc1cccc(C)c1N(C(=O)CCl)C(C)COC` (stereo not drawn): the compound was called inactive. As for `CCOC(=O)COc1cc(-c2nn(C)c(OC(F)F)c2Cl)c(F)cc1Cl`, the result was inactive. Take `FC(F)C(F)(F)OCC(Cn1cncn1)c1ccc(Cl)cc1Cl` (stereo not drawn): the outcome was inactive. As for `CC(C)[C@H](C(=O)O[C@H](C#N)c1cccc(Oc2ccccc2)c1)c1ccc(Cl)cc1`, the call was inactive.
